Measured values as given in article PMC4336329 (PLoS ONE, 2015).
Out of some 310,000 compounds screened, about 14,000 (4.5%) showed an effect of 50% or more. Effects have a minus sign here. Shown is part of a subset that was picked to be rich in strong results.

These compounds were tested against human ether-à-go-go-related gene (hERG) potassium channel (human, UniProt Q12809) (assay: primary screen, population patch clamp on CHO cells stably expressing hERG; higher = less effect of the substance).
human ether-à-go-go-related gene (hERG) potassium channel, sequence (Q12809 whole entry, looked up): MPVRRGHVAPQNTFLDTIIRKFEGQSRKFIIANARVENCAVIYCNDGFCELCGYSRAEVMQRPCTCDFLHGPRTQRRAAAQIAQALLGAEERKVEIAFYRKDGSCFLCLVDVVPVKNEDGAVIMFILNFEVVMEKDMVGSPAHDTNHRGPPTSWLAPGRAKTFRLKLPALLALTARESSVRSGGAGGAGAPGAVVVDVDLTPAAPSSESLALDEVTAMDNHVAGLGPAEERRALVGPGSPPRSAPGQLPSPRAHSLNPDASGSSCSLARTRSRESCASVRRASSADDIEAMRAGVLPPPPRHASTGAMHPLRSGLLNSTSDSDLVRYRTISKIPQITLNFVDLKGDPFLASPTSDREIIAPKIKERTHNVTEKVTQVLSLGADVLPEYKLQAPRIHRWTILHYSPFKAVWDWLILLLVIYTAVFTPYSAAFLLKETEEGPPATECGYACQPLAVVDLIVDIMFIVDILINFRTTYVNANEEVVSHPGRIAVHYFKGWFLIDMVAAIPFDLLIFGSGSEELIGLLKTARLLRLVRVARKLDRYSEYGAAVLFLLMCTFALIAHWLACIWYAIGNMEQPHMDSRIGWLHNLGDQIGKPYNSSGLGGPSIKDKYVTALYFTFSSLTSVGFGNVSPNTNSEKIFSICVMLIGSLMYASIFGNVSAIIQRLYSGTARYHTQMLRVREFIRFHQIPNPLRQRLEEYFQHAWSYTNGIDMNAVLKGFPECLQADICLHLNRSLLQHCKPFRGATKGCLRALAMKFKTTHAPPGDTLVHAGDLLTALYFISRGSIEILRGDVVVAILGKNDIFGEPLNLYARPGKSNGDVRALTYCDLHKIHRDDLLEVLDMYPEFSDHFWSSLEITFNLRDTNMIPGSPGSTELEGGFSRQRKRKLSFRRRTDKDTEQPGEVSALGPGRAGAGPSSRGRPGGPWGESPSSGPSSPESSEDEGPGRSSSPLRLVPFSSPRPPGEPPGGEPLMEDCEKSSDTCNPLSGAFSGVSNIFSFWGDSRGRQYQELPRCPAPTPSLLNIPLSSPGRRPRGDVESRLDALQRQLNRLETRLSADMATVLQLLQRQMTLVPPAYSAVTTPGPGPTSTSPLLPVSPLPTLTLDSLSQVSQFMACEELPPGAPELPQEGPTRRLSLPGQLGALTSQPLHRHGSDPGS
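Note: peak tail current of the secondary pulse compared with the same well before compound.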

Structure (SMILES) | hERG current change (%, negative = inhibition) at 10uM [%]
CC1CC(C)CN(C(=O)Cn2cc(C=O)c3ccccc32)C1 (stereo not shown) | -4.11
CC(C(=O)Nc1nc2ccccc2s1)n1cc([N+](=O)[O-])cn1 (stereo not shown) | -69.5
Cc1ccc(CN(C(=O)Cn2nnc3ccccc32)C(C(=O)NCc2ccco2)c2cccs2)cc1 (stereo not shown) | -23.1
Cc1cccc(-c2cc3nc(C)cc(NCCCn4ccnc4)n3n2)c1 | -59.3
COc1ccc(C)cc1NC(=O)NC1CCCCCCC1 | 21
COc1ccccc1CNC(=O)C1CCC(=O)N(CCCc2ccccc2)C1 (stereo not shown) | -9.31
O=C(CSc1nc(O)c(Cc2ccccc2)c(=O)[nH]1)Nc1ccccc1 | 8.28
CCN(CC)C(=O)C1CCC(CNS(=O)(=O)c2cccc3nsnc23)CC1 (stereo not shown) | 2.47
Cc1ccccc1N1CCN(C2CCCN(C(=O)c3ocnc3C)C2)CC1 (stereo not shown) | -16.9
COc1ccccc1/C=C1\SC(=S)N(NS(=O)(=O)c2ccccc2)C1=O | 8.33
O=C(Nc1ccccn1)C1CCN(S(=O)(=O)c2ccc3c(c2)OCCO3)CC1 | -11.5
O=C(NCCN1C(=O)S/C(=C\c2ccc(Cl)c(Cl)c2)C1=O)c1cnccn1 | 1.98
Cc1c(C(=O)Nc2ccccc2C(=O)N2CCCC2)cccc1[N+](=O)[O-] | 9.76
CCN(CC(=O)Nc1ccc(OC)cc1)CC(=O)Nc1cccc(C#N)c1 | 0.389
Cl.c1ccc(C(OCCN2CCNCC2)c2ccccc2)cc1 | -11.9
CN(C)S(=O)(=O)N1CCN(c2ccccc2)CC1 | -1.78
O=C(Nc1cccc(S(=O)(=O)N2CCCCC2)c1)c1cc([N+](=O)[O-])ccc1N1CCOCC1 | -64.2
Cc1[nH]c(-c2ccc(F)cc2)cc1C(=O)N1CCN(c2ccccc2)CC1 | -58.8
O=C(Nc1sc2c(c1C(=O)NCC(O)CO)CCCC2)c1ccccc1 (stereo not shown) | 6.02
COc1ccc(N2CCN(C(c3ccc4ncccc4c3)c3nnnn3C(C)(C)C)CC2)cc1 (stereo not shown) | -52.1
COCCn1c(SCC(=O)N2CCCCCC2)nc2c([nH]c3ccccc32)c1=O | -5.06
O=C(O)c1ccc2c(c1)OCCO2 | 3.19

Structure (SMILES) | hERG current change (%, negative = inhibition) at 10uM [%]
CCN(CC(=O)NCc1ccc(Cl)cc1)C(=O)NCc1ccc(Cl)cc1 | -48.4
CC(=O)Nc1ccc(S(=O)(=O)CCC(=O)O)cc1 | 17.5
COc1ccc2c(c1)[nH]c1c(=O)n(CCN(C)C)cnc12 | -34.1
COCCCNC(=O)CSC1=Nc2ccccc2C2=NC(c3ccccc3)C(=O)N12 (stereo not shown) | -22.2
COc1cc(C(=O)Nc2c(C(=O)N3CCOCC3)oc3ccccc23)cc(OC)c1OC | -10
O=C(O)CCC(C(=O)O)n1c(O)c(C2=c3ccccc3=NC2=O)sc1=S (stereo not shown) | 20.5
COCCn1c(SCC(=O)Nc2sc(C)c(C)c2C#N)nnc1C(C)C | -3.62
O=C(O)CSc1nc(SCc2ccccc2Cl)nc2c1CCCC2 | 15.4
O=C1CC(NC(=O)c2ccc(Cl)cc2)C(=O)N1 (stereo not shown) | 14.8
CCc1c(C)nc2ncnn2c1N1CCC(C(=O)NCc2cccc(OC)c2)CC1 | -38.6
CC(C)(C#N)Nn1cnnc1 | 17.1
COc1ccc(C2=Nn3c(nnc3-c3cccnc3)SC2)cc1OC | -61.8
O=C(NCC(c1cccnc1)N1CCN(c2ccc(F)cc2)CC1)OCc1ccccc1 (stereo not shown) | -56.8
[O-][n+]1c2cc(C(F)(F)F)ccc2c2n1CCN=C2c1ccc(Cl)cc1 | -55.6
Cc1cccc(N2CCN(C(=O)c3ccc(CNc4c(N5CCC(C)CC5)c(=O)c4=O)cc3)CC2C)c1 (stereo not shown) | -10.4
Clc1ccc(/C=N/N2CCCCC2)cc1 | 7.36
O=C(Nc1ccccc1Cl)c1ccc2c(=O)n3c(nc2c1)CCC3 | -6.14
CN(C)P(=O)(NC(=O)c1cccn1C)N(C)C | 47.3
COc1ccc(-n2c(Cc3cccn3C)nnc2SCC(=O)Nc2ccccc2)cc1 | -19.5
OC(CN1CCN(c2ccccn2)CC1)Cn1c2ccc(Cl)cc2c2cc(Cl)ccc21 (stereo not shown) | 0.599
CC1CCCCN1C(=O)COC(=O)c1ccc2c(c1)C(=O)N(Cc1ccco1)C2=O (stereo not shown) | -34.9
CCNc1nc(NCC)n2c(SCc3ccc(F)cc3)nnc2n1 | -20.1

Structure (SMILES) | hERG current change (%, negative = inhibition) at 10uM [%]
COc1ccc(C(=O)N2CCC(C(=O)N3CCN(Cc4ccccc4)CC3)CC2)cc1 | -9.58
Cc1cccc(-n2c(-c3ccccc3)c[nH]c2=S)c1C | 14.6
COCCCNC(=O)c1ccc(CS(=O)(=O)c2ccc(Br)cc2)o1 | -14.3
Clc1ccccc1Nc1nc2ccccc2o1 | 10.5
O=C(Cn1cc(S(=O)(=O)N2CCN(c3ccccc3F)CC2)c2ccccc2c1=O)NCCCN1CCCCCC1 | -61.1
CC1Oc2ccccc2N(CC(=O)N(Cc2ccccc2)Cc2ccccn2)C1=O (stereo not shown) | 0.288
CCCC[n+]1c2ccccc2cc2ccccc21.[I-] | -32.9
Cc1ccc2sc(N(CCCN(C)C)C(=O)c3ccc(S(=O)(=O)N4CCOCC4)cc3)nc2c1C.Cl | -35.9
COc1cc2c(C(=O)N3CCN(C)CC3)c(C)n(C)c2cc1Br | -9.17
CCOc1ccc(S(=O)(=O)N(C)c2ccc(OCC(=O)N3c4ccc(C)cc4C4CN(C)CCC43)cc2)cc1 (stereo not shown) | -38.5
CCOC(=O)CSc1nc(N)nc(C)c1Cl | 13.4
Cc1ccc(NC(=O)N(C2=NCC(C)S2)c2ccccc2)cc1 (stereo not shown) | 16.3
COc1cccc(CN(C)CC(=O)NNC(=O)c2ccc(Cl)cc2)c1 | -12.5
COC(=O)c1nc2nc(C)cc(=O)n2[nH]1 | 20.2
O=S(=O)(NCC(c1cccnc1)N1CCN(c2ccc(F)cc2)CC1)c1cccs1 (stereo not shown) | -71.7
CCCCN(CC)CCCNC(=O)C1c2ccccc2C(=O)N(C)C1c1cn(C)c2ccccc12 (stereo not shown) | -72.7
CCC(C)(C)n1nnnc1CN1CCC(n2c(C)nc3cc(C(F)(F)F)ccc32)CC1 | -5.5
O=C(NCCc1ccccc1)C1CCN(C2CCN(Cc3ccco3)CC2)CC1 | -62.7
Cc1ccc2cc(/C=N/NC(=O)c3ccccc3[N+](=O)[O-])c(Cl)nc2c1 | -5.33
Cc1cc(C)c2c(N)c(S(=O)(=O)Cc3ccccc3)sc2n1 | -33.3
COc1cccc(N/C(=N/C(=S)Nc2ccc(C)cc2C)Nc2nc(C)cc(C)n2)c1 | 0.704
CCOC(=O)c1ccc2c(c1)nc(COc1ccc3ccccc3c1)n2CC | 3.73

Structure (SMILES) | hERG current change (%, negative = inhibition) at 10uM [%]
C/C=C/C(=O)N1c2ccccc2C(C)=CC1(C)C | 3.41
CCN1CCN(CC(O)COc2ccc3c(c2)CCC3)CC1.Cl (stereo not shown) | 5.59
CSc1cccc(NC(=S)NCCCO)c1 | -4.03
CC(=O)c1ccc(S(=O)c2ccccc2)cc1 (stereo not shown) | -3.38
Cn1c(CN2CCOCC2)nnc1SCC(=O)NC1CCCCC1 | 17.7
Cc1ccc(S(=O)(=O)NCCCCCC(=O)NC(C)(C)CO)cc1 | 13.7
Cc1ccc(N(CCC(=O)N2CCOCC2)S(=O)(=O)c2ccccc2)cc1 | -8.57
Cc1ccc2[nH]c(O)c(N=NC(N)=S)c2c1 | 19.3
CCOC(=O)N1CCN(c2c(N3CCN(c4ccc(F)cc4)CC3)c(=O)c2=O)CC1 | -73.4
Cc1cc(C)c2nc(N(CCCN(C)C)C(=O)C3=COCCO3)sc2c1.Cl | -65.9
O=C(COc1ccc(Br)cc1)N/N=C1/SCC(=O)N1Cc1ccco1 | -59.8
O=[N+]([O-])c1cc(C(F)(F)F)cc([N+](=O)[O-])c1NCCN1CCNCC1 | 4.88
COc1cc(Cl)c(CN2CCC(CO)(CCOc3ccccc3)CC2)cc1OC | -80.7
O=C(Nc1ccc([N+](=O)[O-])cc1)Nc1nc(-c2ccc(Cl)s2)cs1 | 25.7
O=C(Nc1ccnn1C1CCN(C2CCC2)CC1)c1ccccc1Cl | -63.6
COc1cc(C(=O)NCc2cccnc2)ccc1OCC(=O)Nc1cccc(C(F)(F)F)c1 | 3.13
C/C(=N\Nc1nc(-c2ccccn2)nc2ccccc12)c1ccc(F)cc1 | 11
O=C(c1cccc(F)c1)N1CCCN(C(=O)c2cccc(F)c2)CC1 | -6.95
COc1ccc(C2NS(=O)(=O)OCC2C)cc1 (stereo not shown) | 16.4
CCN(Cc1ccc(NC(C)=O)cc1)CC1CCCN(CCc2cccc(OC)c2)C1 (stereo not shown) | -30.3
CC(C)CC(NC(=O)CCC(=O)OCC(=O)[C@@]1(O)CCC2[C@@H]3CCC4=CC(=O)C=C[C@]4(C)C3[C@@H](O)C[C@@]21C)C(=O)O (stereo partly shown) | 0.23
CCO[C@@H]1OC(C(=O)NCc2ccccc2)=C[C@H](c2coc3ccccc3c2=O)[C@H]1CCCO | -47.5
